Only some compounds are listed: those with a hit (about 19% of all), similar ones and a draw of the others.
uPA generation: cell surface uPA generation inhibition; cell surface uPA generation assay, qHTS; Potency, µM (top dose mostly 38.3 µM), usual class: inhibitors; 330,000 compounds, 0.31% hits; active means well fitted inhibition curve with a large enough effect; inconclusive means small, poorly fitted or top-dose-only effect; inactive means no such curve, though single readings can be large or run the other way; tested in mouse RAW 264.7 cells; further: nearly all actives have a fitted effect of over 55% in size
DT40 TDP1 no CPT: qHTS for Inhibitors of human tyrosyl-DNA phosphodiesterase 1 (TDP1): qHTS in cells in absence of CPT. DT40 Tdp1-/- hTDP1 cells, no CPT, ATP luminescence, 48 h. Potency, µM (top dose mostly 46.2 µM), most hits filed as inhibitors. 420,000 compounds, 15% hits; further: nearly all actives have a fitted effect of over 55% in size
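Luminescent ATP content (CellTiter-Glo) served as the growth readout. Knockout chicken DT40 cells expressing human TDP1 were exposed to compounds without camptothecin for a minimum 48 hr at 37 °C.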
HT1080-NT tox: kills 2HG-producing HT-1080-NT fibrosarcoma cells; HT-1080-NT fibrosarcoma viability, CellTiter-Glo ATP luminescence, 48 h; Potency, µM (doses to about 46.1 µM), most hits filed as cytotoxic; 360,000 compounds, 1.6% hits;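 further: NT is the 2HG producing partner of a matched IDH1 knockdown line; nearly all actives have a fitted effect of over 55% in size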
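A 48-hour cytotoxicity screen used HT-1080-NT cells plated 2 hours before compound delivery. ATP-based CellTiter-Glo luminescence measured viability, normalized to DMSO and no-cell controls.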
IL-1B inflam inh: blocks inflammasome-driven IL-1 beta release; THP-1 LPS/ATP IL-1B secretion, AlphaLISA, 16 h; stronger effect = lower value; activity change, % at 57.5 µM; 360,000 compounds, 4.7% hits; in the data active means activity change below about -50%; inconclusive means mostly about -30% to -49%
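Secreted IL-1B measured by AlphaLISA bead assay after 16 h compound exposure of THP-1 cells; compounds (final up to 57.5 uM) added 1 h before LPS (250 ng/mL) and ATP (1.25 mM) stimulation; lower signal means less secretion.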
DT40 TDP1 CPT: growth inhibition of DT40 Tdp1-/-;hTDP1 cells with camptothecin (screen for TDP1 inhibitors); AID 686979; 420,000 compounds, 12% hits; chicken DT40 Tdp1-/-;hTDP1 cells + 20 nM CPT, ATP luminescence, 48 h; Potency, µM (top dose mostly 46.2 µM), hits mostly inhibitors; further: nearly all actives have a fitted effect of over 55% in size
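Cell growth measured by CellTiter-Glo luminescence after a minimum 48 h, 37 C compound exposure with 20 nM CPT in Tdp1-knockout DT40 cells stably expressing hTDP1, seeded 400/well; qHTS titration format.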
HT1080 IDH1KD tx: toxicity to HT-1080 IDH1 knockdown cells (counter line) | Potency, µM (series often up to 46.1 µM), most hits filed as cytotoxic | HT-1080 IDH1 knockdown viability, ATP luminescence, 48 h | 360,000 compounds, 2% hits
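After a 2 h attachment period, IDH1KD HT-1080 cells took pin-transferred compound for 48 h at 37 °C; ATP-based luminescence after 10 min room-temperature reagent incubation reported viability.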
Numbers stand for hits; – = inactive; ? = inconclusive; · = no result given; [ ] = remark or other dose. Unless noted, the call rests on the fitted dose curve; in most records, active means well fitted curve in the direction sought with a large enough effect; inconclusive means small, poorly fitted or top-dose-only effect, or another doubt; inactive means no such curve, though single readings can be large; an effect the other way counts as inactive or inconclusive.

SMILES	uPA generation	DT40 TDP1 no CPT	HT1080-NT tox	IL-1B inflam inh	DT40 TDP1 CPT	HT1080 IDH1KD tx
COC(=O)CCCC1=CC2=C(c3ccccc3)C(=O)C(C)(OC(=O)C3CCCC3)C(=O)C2=CN1CCN1CCOCC1 (centres undefined)	–	–	–	–	–	–
O=C(Cn1ncc2c3ccccc3n(Cc3ccccc3)c2c1=O)NCc1ccccc1	·	?	·	·	–	·
O=C(NCC1CCN(Cc2cccc(Cl)c2)CC1)Nc1ccc(F)c(Cl)c1	·	?	·	·	–	·
O=C(C1=C(O)C(=O)N(Cc2ccco2)C1c1cccnc1)c1cc2ccccc2o1 (centres undefined)	–	?	–	–	?	–
Cc1ccc(N2C(=O)CC(NNC(=O)Cc3ccc(F)cc3)C2=O)cc1Cl (centres undefined)	–	–	–	–	–	–
C=Cc1ccc(Cn2c(C)c(C(=O)NCCC#N)sc2=O)cc1	·	–	–	–	–	–
O=C(Nc1ccc(Cl)c(Cl)c1)Nc1nccs1	3.2µM	0.82µM	?	–	2.1µM	?
Cc1cc(C)cc(C(=O)N(Cc2nc(-c3ccc(Cl)cc3)no2)C(C)C)c1	·	18.4µM	·	·	20.6µM	·
N=c1c(S(=O)(=O)c2ccc(Cl)cc2)cc2c(=O)n3ccccc3nc2n1CC1CCCO1 (centres undefined)	–	–	–	–	–	–
Cc1ccccc1NC(=O)CSc1nnc(COc2ccc(Cl)cc2)o1	·	–	·	·	–	·
CCSc1nc2c([nH]c3ccccc32)c(=O)n1-c1ccc(OC)cc1	·	–	·	·	–	·
O=C(CN1C(=O)C2C3C=CC(C4CC34)C2C1=O)Nc1cccc2ncccc12 (centres undefined)	–	–	–	–	21µM	–
CCOC(=O)c1nc(Nc2ccc(C(=O)O)cc2)c2ccccc2n1	–	–	–	–	–	–
CCCC(=O)N1CC(=O)Nc2ccc(C)cc2C1c1ccc(F)cc1 (centres undefined)	–	–	–	–	–	–
O=C(c1ccc(Cl)c(S(=O)(=O)N2CCOCC2)c1)N(Cc1nnc(-c2ccccc2Cl)o1)C1CC1	–	14.6µM	–	–	20.6µM	–
CCc1cc2c(COC(=O)c3cccc(S(C)(=O)=O)c3)cc(=O)oc2cc1O	–	?	?	–	?	–
COc1ccc(Nc2n[nH]c(C)c2[N+](=O)[O-])cc1	–	–	–	–	–	–
Cc1ccc(NC(=O)C(=O)NCC(c2cccnc2)N2CCN(Cc3ccccc3)CC2)cc1C (centres undefined)	·	16µM	·	·	16µM	·
COc1ccc(NCc2nc3ccccc3n2CCOc2ccc(C)cc2)cc1	–	16µM	18µM	-95	16µM	?
Cc1ccc(C(=O)COC(=O)CSc2cccc3cccnc23)c(C)c1	–	–	–	-87.8	?	–
Cc1ccc(C)c(N2CCN(C(=O)c3cc4c(=O)n(Cc5cccnc5)ccc4nc3C)CC2)c1	·	?	·	·	23.1µM	·
COc1ccc(-c2cc3c(=O)n(CC(=O)N4CCCCC4)ncn3n2)cc1	–	–	–	–	–	–
Cc1cccc(NS(=O)(=O)c2ccc3[nH]c4c(c3c2)CCCCCC4)c1	·	?	·	·	18.4µM	·
Cn1c(C(=O)NCCN2CCN(c3ccccc3F)CC2)cc2c(=O)n(C)c3ccccc3c21	–	23.1µM	–	–	18.4µM	–
Cc1ccn2cc(-c3cccc(S(=O)(=O)N4CC(C)OC(C)C4)c3)nc2c1 (centres undefined)	–	?	?	–	?	–
SMILES	uPA generation	DT40 TDP1 no CPT	HT1080-NT tox	IL-1B inflam inh	DT40 TDP1 CPT	HT1080 IDH1KD tx
Cc1[nH]n(-c2ccc([N+](=O)[O-])cc2)c(=O)c1C=NCCN1CCN(C(=O)c2ccc(Br)cc2)CC1	–	15µM	?	?	18µM	?
CCOC(=O)C1(Cc2cccc(OC)c2)CCN(CC=C(C)C)CC1	–	16.4µM	–	–	?	–
CCCn1c(SCC(N)=O)nc2c(c1=O)C1(CCCC1)Cc1ccccc1-2	–	–	–	-58.3	–	–
CCc1ccccc1NC(=O)CSC1=C(C#N)C(c2ccc(O)c(OC)c2)C2=C(CCCC2=O)N1 (centres undefined)	–	23µM	–	–	21µM	–
COc1ccc(C)cc1NC(=O)c1cc2c(s1)CCC2	–	?	–	–	–	–
COC(=O)[C@]1(C)N[C@H](CN(C)S(=O)(=O)c2ccc(C(F)(F)F)cc2)[C@@H]2C(=O)N(C)C(=O)[C@@H]21	–	–	–	–	–	–
O=C(NC1CCCCC1)N(Cc1nc2ccccc2c(=O)[nH]1)C1CCCC1	–	?	–	–	–	–
Cc1c(C(=O)N2CCC(C)(C(=O)NS(=O)(=O)C3CC3)C2)oc2ccccc12 (centres undefined)	·	–	–	–	?	–
Cc1cc(Cl)c2oc(C(=O)N(C)Cc3nccn3C)c(C)c2c1	–	7.3µM	–	–	16µM	–
CC1Cc2ccccc2N1S(=O)(=O)c1cccc(C(=O)NC2CC2)c1 (centres undefined)	–	13µM	?	–	18µM	?
Cc1ccc(S(=O)(=O)c2nnn3c2nc(N(C)Cc2ccccc2)c2cc(Cl)ccc23)cc1C	·	12µM	·	·	13µM	·
Cc1ccc(NC(=O)Cn2c([N+](=O)[O-])cnc2C)cc1Cl	–	–	–	–	–	–
CNC(=S)N1N=C(c2ccccc2)CC1c1ccccc1Cl (centres undefined)	–	?	–	–	?	–
CCn1cc(C(=O)NCCc2ccc(Cl)cc2)c(=O)c2cc(S(=O)(=O)N(C)C)ccc21	–	–	–	–	–	–
CCO[C@@H]1OC(C(=O)NCc2nc3ccccc3[nH]2)=C[C@H](c2csc3ccccc23)[C@H]1CCCO	–	23µM	?	-56	23µM	?
Cc1ccc(F)c(NC(=O)Nc2ccc3snnc3c2)c1	·	21µM	·	·	21µM	·
CCOc1ccc2c(=O)c(Oc3ccccc3)c(C)oc2c1	–	21µM	–	–	?	–
CN1/C(=C\C(=O)CSc2ncn[nH]2)C(C)(C)c2ccccc21	–	?	–	–	?	–
CCCCc1ccc(NC(=O)c2ccc(=O)n(Cc3cccc(C)c3)c2)cc1	·	18µM	·	·	?	·
COCOCCn1cc(CN2CCS(=O)(=O)N(Cc3ccc(-c4ccc(C)cc4)cc3)C(C)C2=O)nn1 (centres undefined)	·	15µM	–	–	?	–
CN(C)c1nc(N(C)C)nc(N(C#N)Cc2ccc(Cl)cc2)n1	?	–	–	–	–	–
CCOC(=O)c1c(NC(=O)CSc2nnc(C)o2)sc(C)c1C	–	–	–	–	–	–
CCn1cc(CN2CCC(C(=O)Nc3ccc(Oc4ccccc4)nc3)CC2)cn1	–	21µM	–	–	–	–
C/C(=N\NC(=O)CSCc1ccc([N+](=O)[O-])cc1)c1ccccc1O	–	3.66µM	–	–	5.17µM	–
